VP16 counter – VP16 counterscreen qHTS for inhibitors of ROR gamma transcriptional activity | Drosophila S2 Gal4-VP16 UAS-luciferase, luminescence, 20 h | Potency, µM (titrated, usually from 53.6 µM), inactives show at the top dose activity, negative = inhibition, hits mostly inhibitors | 310,000 tested, 3.5% active | AID 2546, 2010;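 further: Gal4-VP16 expression switched on by copper sulfate through the metallothionein promoter; potency means the concentration at half of the fitted maximal effect; on the % scale 0 is the no-effect control and ±100 the full control effect; nearly all actives have a fitted effect of over 50% in size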
RORgamma inh – qHTS for inhibitors of ROR gamma transcriptional activity | 310,000 tested, 5.4% active | Nuclear receptor ROR-gamma (Mus musculus), P51450 | Drosophila S2 Gal4-RORgamma UAS-luciferase reporter, 20 h | Potency, µM (highest dose often 53.6 µM), for inactives: at the top dose activity change, negative = inhibition, most hits filed as inhibitors; further: potency means the concentration at half of the fitted maximal effect; on the % scale 0 is the no-effect control and ±100 the full control effect; nearly all actives have a fitted effect of over 60% in size
Target sequence (P51450 whole entry, looked up, the tested form may be a part): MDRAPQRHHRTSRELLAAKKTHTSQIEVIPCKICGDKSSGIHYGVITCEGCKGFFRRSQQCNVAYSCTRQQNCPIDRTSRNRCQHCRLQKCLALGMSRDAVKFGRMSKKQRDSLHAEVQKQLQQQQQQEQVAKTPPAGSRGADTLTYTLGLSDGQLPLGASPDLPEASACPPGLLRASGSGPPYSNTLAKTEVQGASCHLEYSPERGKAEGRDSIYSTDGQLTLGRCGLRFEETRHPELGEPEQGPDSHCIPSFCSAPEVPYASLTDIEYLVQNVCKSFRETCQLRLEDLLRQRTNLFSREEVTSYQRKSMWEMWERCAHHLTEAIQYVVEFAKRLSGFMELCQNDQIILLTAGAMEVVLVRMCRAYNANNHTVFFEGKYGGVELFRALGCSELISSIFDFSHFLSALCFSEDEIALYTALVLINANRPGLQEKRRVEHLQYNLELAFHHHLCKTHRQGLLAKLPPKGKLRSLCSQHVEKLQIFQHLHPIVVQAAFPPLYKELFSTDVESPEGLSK
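Drosophila Schneider cells stably carrying a metallothionein-driven Gal4 DBD–ROR gamma fusion and a UAS-Photinus luciferase reporter were exposed to compound for 1 hr, then induced with copper sulfate (700 uM final) for 20 hr at ambient temperature before luminescence reading.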
ELG1 DNA repair – qHTS screen for small molecules that inhibit ELG1-dependent DNA repair in human embryonic kidney (HEK293T) cells expressing luciferase-tagged ELG1; HEK293T ELG1-luciferase reporter, luminescence, 16 h; DNA damage induced by 5-fluorouridine; Potency, µM (doses to about 46.1 µM), inactives show at the highest dose activity change, negative = inhibition, hits mostly inhibitors; 330,000 tested, 2.3% active; AID 504467, 2011; further: potency means the concentration at half of the fitted maximal effect; on the % scale 0 is the no-effect control and ±100 the full control effect; nearly all actives have a fitted effect of over 55% in size
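Reporter activity after DNA damage by 5-fluorouridine is monitored. Compound-treated cells incubate 16 hr at 37 °C, then ONE-Glo is added for 30 min before luminescence reading.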
p53 reactivation – qHTS assay for re-activators of p53 using a Luc reporter | Potency, µM (doses to about 92.2 µM), for the others: at the highest dose activity change, positive = activation, usual class: activators | 320,000 tested, 0.063% active | H1299 p53-A138V BP100-luciferase reporter, luminescence, 24 h; further: potency means the concentration at half of the fitted maximal effect; % of control where 0% means no effect; nearly all actives have a fitted effect of over 45% in size
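p53-null H1299 cells stably carrying temperature-sensitive p53-A138V and a BP100-luciferase reporter were pinned with compounds (4-point, 1:5 series) and held 24 hrs at 37 deg C. Luminescence was read 10 min after detection reagent.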
BRCA1 expr act – qHTS Assay to Identify Small Molecule Activators of BRCA1 Expression; AID 624202, 2012; MCF7-BRCA1-FFLuc reporter, luminescence, 48 h; response scale: scaled: vehicle 0%, 10 µM genistein 100%; 380,000 tested, 1.1% active; Potency, µM (titrated, usually from 46.1 µM), without a hit: top-dose activation, actives largely listed as activators; further: potency means the concentration at half of the fitted maximal effect; nearly all actives have a fitted effect of over 80% in size
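Luminescence from a BRCA1-driven firefly luciferase in MCF7 cells was read after 48 h compound exposure at 37 C. Data normalized against DMSO and a 10microM genistein activation control, then curve-fitted across the titration.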
Giardia killer – Small Molecules that selectively kill Giardia lamblia: qHTS | Giardia lamblia trophozoite viability | activity change, % at 7.66 µM, hits read low | 340,000 tested, 0.15% active | AID 540267, 2011; in the data active means activity change below about -80%; inconclusive means between about -30% and that limit;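 further: parasites exposed to compound for two days anaerobically before the ATP read; on the % scale 0 is the no-effect control and ±100 the full control effect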
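Giardia trophozoites, 100 cells per well, were exposed to compounds for 48 hrs at 37 deg C under anaerobic conditions; viability was then read as ATP content by bioluminescence after 15-30 min at room temperature.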
* hit, by the source's call; ? = inconclusive; / = no result given; ! = repeats disagree; [ ] = dose if it differs, or a comment. Hits are enriched below; roughly 7.6% of the tested compounds scored in any of these assays. Unless noted, the call rests on the fitted dose curve; in most records, active means well fitted curve in the direction sought with a large enough effect; inconclusive means small, poorly fitted or top-dose-only effect, or another doubt; inactive means no such curve, though single readings can be large; an effect the other way counts as inactive or inconclusive.

SMILES	VP16 counter	RORgamma inh	ELG1 DNA repair	p53 reactivation	BRCA1 expr act	Giardia killer
Cc1nc(SC2CCOC2=O)c2c(C)c(C)sc2n1 (stereo not given)	15.8µM*	11.2µM*	-6.7%	-3.0%	-10.6%	0.6
S=C(NCC1CCCO1)Nc1ccc(Cl)cc1Cl (stereo not given)	?	15.8µM*	?	?	?	-2.3
CCC(=O)Nc1c2c(nn1-c1ccc([N+](=O)[O-])cc1)CS(=O)(=O)C2	-14.6%	-10.3%	-4.5%	4.6%	5.5%	?
Cn1nc(C(=O)Nc2sc3c(c2C#N)CCCC3)ccc1=O	2.2%	6.9%	?	3.3%	-24.8%	5.7
O=C(CSc1ncn[nH]1)NCCC(c1ccccc1)c1ccccc1	-2.0%	45.0%	-5.9%	-16.5%	-15.9%	16.9
COc1cc(C(=O)Oc2cccc(Nc3ncnc4ccccc34)c2)cc(OC)c1OC	?	33.2%	2.91µM*	?	-73.0%	-11.4
CCOC(=O)c1ccc(NC(=S)NCCc2ccccc2F)cc1	?	3.55µM*	-2.0%	-1.1%	-11.7%	-13.5
COc1cccc(NC(=O)Nc2cc(NC(=O)Nc3cccc(OC)c3)c(C)nc2C)c1	5.2%	19.3%	-8.6%	-1.6%	-44.3%	9.4
CC(C)(C)c1ccc(C(=O)Nc2ccc(C=C(C#N)C#N)cc2)cc1	5.62µM*	5.01µM*	?	?	38.4%	-21.7
CNC(=O)CSc1nnc(COc2ccc(Cl)cc2)n1CCOC	-6.2%	-10.4%	10.8%	6.1%	3.4%	-0.6
C/C(=N\NC(=O)c1cccc(S(=O)(=O)Nc2cccc(Cl)c2)c1)c1cccs1	3.98µM*	5.01µM*	-7.6%	3.0%	-32.1%	4.8
CNC(=O)c1[nH]cnc1C(=O)Nc1ccc(F)cc1	?	12.6µM*	26.8%	6.6%	-18.1%	10.6
O=C(CCCn1cnc([N+](=O)[O-])n1)Nc1cccc(O)c1	0.1%	-8.9%	11.5%	3.4%	-12.1%	5.9
C=CCOc1ccccc1/C=N/NC(=O)Cc1ccc(C)cc1	?	11.2µM*	1.4%	/	-5.5%	1.2
Cc1cc(CNC(=O)c2cccnc2Cl)c2ccccc2n1	-0.5%	?	5.17µM*	-3.7%	8.6%	-9.1
CCCCN(C)CCCNC(=O)c1ccc2c(c1)N(CC)C(=O)c1ccccc1S2=O (stereo not given)	-0.5%	4.1%	0.0%	-1.3%	-12.4%	-1.5
CCc1nnc(NC(=O)CSc2ncc(-c3ccccc3)n2C)s1	?	11.2µM*	?	27.9%	4.9%	?
CCOc1cc(/C=N/NC(=O)C(=O)N2CCCC2)ccc1O	2.5%	5.9%	-15.9%	-3.0%	1.2%	-19.9
CCCC(=O)Nc1ccc(NC(=S)NC(=O)c2cccs2)cc1	?	?	-9.3%	-4.7%	18.2%	7.4
Cc1ccc(C)c(NC(=S)N2CCC(c3nc4ccccc4s3)CC2)c1	6.31µM*	2.82µM*	-26.2%	0.0%	-1.0%	-10.2
Cc1ccc(/C=C2/SC(=S)N(CCCC(=O)Nc3cc([N+](=O)[O-])ccc3O)C2=O)cc1	?	7.94µM*	19.2%	-8.8%	-56.9%	-9.1
CC(C)(C)c1nnc(N/N=C/c2cc(Br)ccc2O)n(N)c1=O	10µM*	12.6µM*	?	?	-86.8%	2.1
O=C(/C=C\c1ccccc1)c1ccccc1O	26.3%[10 µM]	17.2%[10 µM]	/	/	/	/
S=c1[nH]nc(CCSCc2ccccc2)n1-c1ccccc1	1.3%	2.82µM*	-14.4%	-3.2%	-3.3%	-7.1
Cc1c(C(=O)NCc2ccc(Cl)c(Cl)c2)sc(=O)n1Cc1ccccc1F	/	/	/	/	-7.4%	/
SMILES	VP16 counter	RORgamma inh	ELG1 DNA repair	p53 reactivation	BRCA1 expr act	Giardia killer
O=C(Cn1ncc2c3ccccc3n(Cc3cccc(Cl)c3)c2c1=O)NCC1CCCO1 (stereo not given)	2.3%	16.2%	11.0%	6.0%	-4.8%	-1.2
Cc1ccc(CSc2nnc(-c3ccncc3)n2C)cc1	-1.8%	-4.3%	-10.5%	-0.6%	7.5%	-1.7
COc1ccc(/C=C/C(=O)Nc2cc(C(F)(F)F)ccc2Cl)cc1	-17.9%	-3.9%	10.5%	-2.9%	-55.0%	-12.2
CNS(=O)(=O)c1cccc(C(=O)OCC(=O)/C=C2/N(C)c3ccccc3C2(C)C)c1	0.398µM*	?	?	-9.5%	-2.8%	13.9
CC(C)C(=O)NCCCc1ccccc1	-5.9%	1.2%	-4.7%	-1.1%	-3.0%	1.4
COc1cc(/C=N\NC(=O)C(C)(C)O)ccc1OC/C=C/c1ccccc1	?	35.5µM*	-3.1%	-3.8%	-5.7%	-1.8
COc1ccc2nc(NC(=O)c3cccs3)sc2c1	?	10µM*	?	12.3%	?	-17.8
COc1ccc(-n2nc(C(N)=O)nc2-c2ccccc2)cc1	-2.1%	-1.8%	-0.7%	0.6%	-2.3%	25.5
CCCn1nc(C(=O)Nc2cc(C(=O)OC)ccc2C)c2ccccc2c1=O	-1.8%	4.2%	-6.8%	23.5%	-5.7%	11.7
CCOC(=O)C1(Cc2ccccc2)CCCN(Cc2ccccn2)C1 (stereo not given)	-12.2%	12.6µM*	-0.6%	-0.6%	0.0%	-7.4
Cn1c(SCC#N)nnc1-c1ccc2c(c1)OCO2	-12.4%	-7.2%	1.0%	-6.8%	0.2%	-0.8
O=c1c2ccccc2nc(-c2ccc(Cl)cc2Cl)n1O	?	10µM*	-25.0%	-1.3%	9.7%	3.8
COc1ccc(N2CCN(C(=O)CCN3C(=S)NC(C)(C)CC3C)CC2)cc1 (stereo not given)	-5.5%	11.2µM*	-11.6%	-7.4%	-22.1%	-20.4
Cc1ccc(S(=O)(=O)N2CCCCC2)cc1NC(=O)Cc1c[nH]c2ccccc12	-14.8%	?	-19.7%	-1.8%	-40.5%	?
CN(C(=S)NC(=O)c1ccc(F)cc1)C1CCCCC1	1.12µM*	0.891µM*	?	17.4%	45.9%	-19.1
